Compound activity deposited in PubChem BioAssay by National Center for Advancing Translational Sciences (NCATS).
Sampled rows, rich in hits. Any-hit rate of the full collection: about 19%.
DT40 TDP1 no CPT – qHTS for Inhibitors of human tyrosyl-DNA phosphodiesterase 1 (TDP1): qHTS in cells in absence of CPT. Potency, µM (doses to about 46.2 µM), for the others: at the highest dose activity change, negative = growth inhibition, usual class: inhibitors. DT40 Tdp1-/- hTDP1 cells, no CPT, ATP luminescence, 48 h. 420,000 tested, 15% active; further: potency means the concentration at half of the fitted maximal effect; nearly all actives have a fitted effect of over 55% in size
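Growth kinetics read by CellTiter-Glo luminescence after ≥48 hr at 37 °C. Cells: DT40 Tdp1-/- stably carrying human TDP1, 400 per well, compound exposure in the absence of CPT (DMSO vehicle).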
HT1080 IDH1KD tx – toxicity to HT-1080 IDH1 knockdown cells (counter line); HT-1080 IDH1 knockdown viability, ATP luminescence, 48 h; Potency, µM (titrated, usually from 46.1 µM), without a hit: at the highest dose activity, negative = toxicity, hits mostly cytotoxic; 360,000 tested, 2% active;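 further: potency means the concentration at half of the fitted maximal effect; 0% = DMSO wells and -100% = cell-free medium wells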
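Luminescent ATP read-out (CellTiter-Glo, 10 min at room temperature) after 48 h compound exposure at 37 °C gave viability of IDH1-knockdown HT-1080 cells. Activity was normalised to DMSO and cell-free wells, then fitted as concentration-response curves.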
IL1B secr inh – inhibitors of inflammasome signaling (IL-1 beta secretion); THP-1 LPS/ATP IL-1B secretion, AlphaLISA, 16 h; active compounds read low; activity change, % at 57.5 µM; 360,000 tested, 4.7% active; in the data active means activity change below about -50%; inconclusive means mostly about -30% to -49%
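Secreted IL-1B measured by AlphaLISA bead assay after 16 h compound exposure of THP-1 cells; compounds (final up to 57.5 uM) added 1 h before LPS (250 ng/mL) and ATP (1.25 mM) stimulation; lower signal means less secretion.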
ELG1 repair inh – inhibitors of ELG1-dependent DNA repair in HEK293T cells. Potency, µM (series often up to 46.1 µM), without a hit: top-dose activity change, negative = inhibition, actives largely listed as inhibitors. 330,000 tested, 2.3% active. HEK293T ELG1-luciferase reporter, luminescence, 16 h; DNA damage induced by 5-fluorouridine. AID 504467; further: potency means the concentration at half of the fitted maximal effect; nearly all actives have a fitted effect of over 55% in size
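In this reporter screen, reduction of luminescence relative to DMSO vehicle indicated activity. Compounds and 5-fluorouridine were added together to 2,000 cells per well, incubated for 16 hr at 37 °C, then developed with ONE-Glo.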
DT40 TDP1 CPT – growth inhibition of DT40 Tdp1-/-;hTDP1 cells with camptothecin (screen for TDP1 inhibitors); 420,000 tested, 12% active; chicken DT40 Tdp1-/-;hTDP1 cells + 20 nM CPT, ATP luminescence, 48 h; Potency, µM (highest dose often 46.2 µM), without a hit: at the top dose activity change, negative = growth inhibition, actives largely listed as inhibitors; AID 686979; further: potency means the concentration at half of the fitted maximal effect; nearly all actives have a fitted effect of over 55% in size
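Cell growth measured by CellTiter-Glo luminescence after a minimum 48 h, 37 C compound exposure with 20 nM CPT in Tdp1-knockout DT40 cells stably expressing hTDP1, seeded 400/well; qHTS titration format.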
HT1080-NT tox – kills 2HG-producing HT-1080-NT fibrosarcoma cells; HT-1080-NT fibrosarcoma viability, CellTiter-Glo ATP luminescence, 48 h; Potency, µM (series often up to 46.1 µM), without a hit: top-dose activity, negative = less viability, most hits filed as cytotoxic; 360,000 tested, 1.6% active;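 further: NT is the 2HG producing partner of a matched IDH1 knockdown line; potency means the concentration at half of the fitted maximal effect; 0% = DMSO-treated cells and -100% = media-only wells without cells; nearly all actives have a fitted effect of over 55% in size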
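Fibrosarcoma NT cells, 750 per well in 5% FBS RPMI, were exposed to compound for 48 hours. Viability: CellTiter-Glo luminescence.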
* hit, by the source's call; ? = inconclusive; · = no result shown; [ ] = remark or other dose. Unless noted, the call rests on the fitted dose curve; in most records, active means well fitted curve in the direction sought with a large enough effect; inconclusive means small, poorly fitted or top-dose-only effect, or another doubt; inactive means no such curve, though single readings can be large; an effect the other way counts as inactive or inconclusive. Unless noted, on the % scale 0 is the no-effect control and ±100 the full control effect.

SMILES	DT40 TDP1 no CPT	HT1080 IDH1KD tx	IL1B secr inh	ELG1 repair inh	DT40 TDP1 CPT	HT1080-NT tox
C[C@](N)(C(=O)O)c1ccc(-c2nn[nH]n2)cc1	1%	·	·	·	11%	·
CCS(=O)(=O)N1CCC2(CC1)OC(=O)C(C)=C2C(=O)NCc1ccccc1C	4%	·	·	·	?	·
Cc1ccc(C2(C)NC(=O)N(CC(=O)NNC(=O)c3ccoc3C)C2=O)cc1 (stereo unspecified)	0%	15%	11	3%	4%	13%
N#Cc1ccc(-c2csc(NC(=O)c3cc(-c4cccs4)nc4ccccc34)n2)cc1	?	5%	?	?	?	9%
CCCn1c(=N)n(CC(O)c2ccco2)c2ccccc21 (stereo unspecified)	?	0%	-21	-4%	?	3%
CCOC(=O)c1c(C)oc2c1c(C=NCCO)c(O)c1ccccc12	?	23µM*	-112*	?	-69%	?
COc1ccc(C(=O)N(Cc2ccco2)Cc2ccc(C)o2)cc1	21µM*	·	·	·	21µM*	·
O=C1C2C3C=CC(C3)C2C(=O)N1CCN1CCN(Cc2ccc([N+](=O)[O-])cc2)CC1 (stereo unspecified)	16µM*	-7%	13	?	?	1%
Clc1ccc(NCc2cccnc2)c(Cl)c1	?	-1%	-59*	-3%	-23%	-1%
Cc1noc(C)c1C(=O)OCC(=O)N1CCc2ccccc21	-5%	1%	-9	?	-15%	1%
CCCCOC(=O)/C=C/c1ccc(OC(=O)OC)c(OC(=O)OC)c1	9.2µM*	?	12	?	7.3µM*	-27%
COC(=O)N/N=C/c1cc(Cl)cc(Cl)c1OCc1ccccc1	?	-1%	-1	-2%	18µM*	0%
CCc1nc2ccc(C(=O)Nc3ccc4c(c3)OCC(=O)N4)cn2c1N(C)Cc1nccn1C	?	12%	-24	·	?	17%
CC(C)CN1C(=O)CSCC1(C)C(=O)NCc1ccccc1 (stereo unspecified)	-1%	0%	43	·	5%	7%
c1cncc(-c2nc(NCCN3CCOCC3)c3ccccc3n2)c1	?	·	·	·	-7%	·
COc1ccccc1C(=O)Nc1cccc(NC(=O)c2ccccc2C)c1	?	-12%	-70*	?	?	8%
Nc1ccc(N2CCCCC2)cc1N1CCCCC1	?	-18%[9.24 µM]	?	1%	?	?
C/C(=N\O)C(C)NC(=O)c1ccccc1 (stereo unspecified)	-3%	0%	17	5%	6%	-4%
Cc1ccc(NC(=O)Cc2coc3c(C)c(C)ccc23)cc1Cl	-25%	·	·	·	-26%	·
CSc1ncnc2c1ncn2CCCN1CCN(c2ccccn2)CC1	16µM*	0%	30	·	?	-1%
CN1OC[C@@H]2CN(C(=O)CCc3ccccc3)[C@H](c3cccc(-c4ccccc4)c3)C[C@@H]21	?	-3%	0	·	26µM*	-4%
CCOC(=O)CCC(=O)Nc1nnc2n1CCS2	7%	·	·	·	-1%	·
CC(C)C[C@H](NC(=O)CNC(=O)[C@H](Cc1ccc(O)cc1)NC(=O)[C@H](CO)NC(=O)[C@H](Cc1c[nH]c2ccccc12)NC(=O)[C@H](Cc1cnc[nH]1)NC(=O)[C@@H]1CCC(=O)N1)C(=O)N[C@@H](CCCN=C(N)N)C(=O)N1CCC[C@H]1C(=O)NCC(N)=O (stereo in doubt)	-4%	·	·	·	0%	·
O=C(Nc1ccc(F)cc1)c1ccc(Br)c(S(=O)(=O)N2CCOCC2)c1	?	-7%	?	15µM*	?	-1%
O=C(Cn1nnc(-c2ccccc2)n1)Nc1cccc(S(=O)(=O)N2CCOCC2)c1	12µM*	7%	-9	3%	?	7%
SMILES	DT40 TDP1 no CPT	HT1080 IDH1KD tx	IL1B secr inh	ELG1 repair inh	DT40 TDP1 CPT	HT1080-NT tox
CCOc1ccccc1-n1c(N)c(C(=O)OC)c2nc3ccccc3nc21	-15%	·	·	·	-4%	·
CCOc1ccc2oc(C(=O)N(C)CC(=O)Nc3ccc(OCC)c(OCC)c3)c(C)c2c1	18µM*	0%	-6	?	?	0%
CN(C)S(=O)(=O)c1ccc(NC(=O)CSc2ncnc3ccccc23)cc1	?	-26%	-102*	-19%	-27%	-12%
COc1cccc(/C=C/c2onc(C)c2S(=O)(=O)N2CCC(C(=O)NC3CCCCCC3)CC2)c1	6%	20%	0	?	-13%	23%
Cc1ccc(S(=O)(=O)N2CCC[C@H]2C(=O)OCC(=O)Nc2ccc3c(c2)OCO3)cc1	3%	8%	-4	20%	-2%	9%
CC1(C)CCCN(Cc2c(O)ccc3c(=O)c(-c4nc5ccccc5s4)c(N)oc23)C1	13µM*	-5%	55	?	18µM*	?
Cc1ccc(-n2nc(C)c3c(C)c(CCC(=O)NCc4ccccc4)c(C)nc32)cc1	?	4%	21	-8%	?	-1%
CC(C)c1ccc(CC(=O)N2CCC2(C)C(=O)Nc2ccccc2)cc1 (stereo unspecified)	?	-19%	2	·	?	-7%
O=C1COc2ccc(C(=O)CSc3nc4ccccc4c(=O)n3-c3ccc(Cl)c(Cl)c3)cc2N1	?	1%	84	-8%	23µM*	0%
COc1cccc2c1C(=O)c1c(O)c3c(c(O)c1C2=O)CC(O)(C(C)=O)CC3OC1CC(N(C)C)C(O)C(C)O1 (stereo unspecified)	0.082µM*	0.73µM*	-101*	·	0.052µM*	?
COc1cccc(-c2nnc3n2N=C(C(C)(C)C)CS3)c1	9.2µM*	?	-93*	?	16µM*	?
O=C(Nc1nc(-c2ccccc2)nc2ccccc12)c1ccc(F)cc1	?	24%	-4	?	?	2%
NCCNC(=O)c1c(NC(=O)c2ccccc2)sc2c1CCCC2	?	?	-92*	11%	?	-23%
